The text below walks through data of PubChem BioAssay.

For orientation: inhibition means the drop in the measured response relative to a control, in per cent.

For experiment [1], the target named is Nuclear receptor coactivator 1 (Homo sapiens) (UniProt Q15788). Kind of experiment: SRC1 coactivator transcriptional activity inhibitors, confirmation, cell-based, luminescence, quadruplicate (AID 588820;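 active means mean inhibition above 46.68%, the untreated control wells mean plus 3 SD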;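 further: 0% = DMSO wells and 100% = gossypol 36 µM treated wells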). To be noted: HEK293 GAL4-SRC1 luciferase reporter, at 3.6 µM, stronger effect = higher value. Background: In a reporter assay the amount or activity of a reporter protein is the signal.
Sequence of Nuclear receptor coactivator 1 (Homo sapiens) (Q15788 whole entry, looked up, the tested form may be a part): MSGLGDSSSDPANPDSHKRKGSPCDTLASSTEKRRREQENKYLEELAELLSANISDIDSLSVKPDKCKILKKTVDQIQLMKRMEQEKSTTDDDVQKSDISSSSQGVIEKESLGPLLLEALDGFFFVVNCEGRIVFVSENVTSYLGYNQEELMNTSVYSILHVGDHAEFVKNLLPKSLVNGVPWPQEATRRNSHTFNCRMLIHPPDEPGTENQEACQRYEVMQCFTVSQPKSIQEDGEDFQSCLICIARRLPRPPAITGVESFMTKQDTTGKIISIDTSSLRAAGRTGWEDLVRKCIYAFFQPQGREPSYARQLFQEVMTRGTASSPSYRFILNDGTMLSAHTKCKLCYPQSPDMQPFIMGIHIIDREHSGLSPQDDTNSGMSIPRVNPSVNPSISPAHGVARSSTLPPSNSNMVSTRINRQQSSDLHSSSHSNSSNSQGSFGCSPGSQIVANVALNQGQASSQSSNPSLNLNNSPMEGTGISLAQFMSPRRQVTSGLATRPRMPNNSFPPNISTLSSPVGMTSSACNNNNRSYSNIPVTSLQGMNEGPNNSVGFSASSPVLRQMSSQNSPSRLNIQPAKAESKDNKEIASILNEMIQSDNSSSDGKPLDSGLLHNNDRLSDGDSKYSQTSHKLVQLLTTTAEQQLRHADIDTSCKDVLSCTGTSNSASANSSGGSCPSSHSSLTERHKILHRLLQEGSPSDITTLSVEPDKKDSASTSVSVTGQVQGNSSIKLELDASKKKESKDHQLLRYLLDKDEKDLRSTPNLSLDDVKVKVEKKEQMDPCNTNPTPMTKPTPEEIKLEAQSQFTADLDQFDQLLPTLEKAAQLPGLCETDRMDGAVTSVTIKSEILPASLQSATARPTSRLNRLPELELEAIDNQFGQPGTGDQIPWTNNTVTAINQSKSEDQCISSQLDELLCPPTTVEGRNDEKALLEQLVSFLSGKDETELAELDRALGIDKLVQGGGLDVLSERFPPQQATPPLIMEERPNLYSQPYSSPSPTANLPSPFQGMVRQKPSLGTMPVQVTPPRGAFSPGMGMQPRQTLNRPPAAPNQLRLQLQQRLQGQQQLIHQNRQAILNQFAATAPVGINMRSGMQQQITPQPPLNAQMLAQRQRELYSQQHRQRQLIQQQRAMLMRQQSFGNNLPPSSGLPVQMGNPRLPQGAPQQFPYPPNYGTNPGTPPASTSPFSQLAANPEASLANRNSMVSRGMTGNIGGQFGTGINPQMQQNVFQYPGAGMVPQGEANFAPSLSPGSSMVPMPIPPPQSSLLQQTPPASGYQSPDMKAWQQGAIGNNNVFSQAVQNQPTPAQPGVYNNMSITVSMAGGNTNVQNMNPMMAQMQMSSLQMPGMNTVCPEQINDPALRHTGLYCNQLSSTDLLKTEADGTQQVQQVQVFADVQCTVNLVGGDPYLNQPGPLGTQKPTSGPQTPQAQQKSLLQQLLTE

Experiment [2] is described as follows: VP16 transactivation inhibitors, counter-screen for SRC1 inhibitor project, cell-based, luminescence, high throughput (AID 588824). Conditions: cell-based VP16 transactivation luciferase luminescence; at 3.6 µM; stronger effect = higher value. (In general: A counterscreen serves to expose hits that act by an unwanted route or on another target.)

A number with no mark means an inactive call. Active and inactive are the calls of the source. Unless noted, no stated cut-off is given here; in the data, active means inhibition above about 25%; inactive means the rest.

As to `O=C1c2cccc(OCc3ccc(F)cc3)c2CCN1Cc1ccccc1`, the inhibition in experiment [1] was 20.6%; in experiment [2], 13.6%.
In the same order, the values of `COC(=O)c1ccsc1NC(=O)CN1CCN(c2ncccn2)CC1` are -31.8% and -17.6%.
As for `CCOc1cccc(/C=N/NC(=O)c2cccnc2)c1O`, the inhibition in experiment [1] was 17.4%; in experiment [2], 9.63%.
On to `O=C1CC(N2CCN(Cc3ccccc3)CC2)C(=O)N1` (centres undefined), for which the inhibition in experiment [1] was -10.4%; in experiment [2], -10.1%.
As to `CSc1nccc(Oc2cncc(Cl)c2)n1`, the inhibition is 8.08% in experiment [1] and 5.07% in experiment [2].
`CN1CCN(c2nc(-c3cccs3)nc3ccccc23)CC1`: the figures for the inhibition in experiment [1] and in experiment [2] were 14.3% and 10%, respectively.
Take `O=[N+]([O-])c1ccc(C[n+]2cccc3c4ccccc4ccc32)cc1`: the inhibition is 3.12% in experiment [1] and 34.3% (active) in experiment [2].
In the same order, the values of `Cc1nnc(N2CCCC(C(=O)NCc3ccc(OC(C)C)cc3)C2)c2nn(-c3ccccc3)c(C)c12` (centres undefined) are -12.5% and -13.1%.
In the case of `CC[n+]1c(/C=C/Nc2ccccc2)oc2ccccc21`, the inhibition is 36.7% in experiment [1] and 28.5% (active) in experiment [2].
In the case of `NS(=O)(=O)c1ccc(NC(=O)CCCCC(=O)Nc2ccc(S(N)(=O)=O)cc2)cc1`, the inhibition is -1.93% in experiment [1] and -4.87% in experiment [2].
In the case of `O=C(COC(=O)COc1ccccc1)NCCc1ccccc1`, the inhibition was -16.7% in experiment [1] and -1.43% in experiment [2].
In the same order, the values of `COc1ccc(OCC(=O)Nc2ccc3c(c2)n(C)c(=O)n3C)cc1` are -14.2% and -5.89%.
For `COc1ccc(NC(=O)COc2ccccc2Cc2ccccc2)cc1S(N)(=O)=O` the same measures were 38.1% and 32.3% (active).
For `C=C1C(=O)O[C@@]23[C@H]1CC[C@@H](C)[C@@H]2CC[C@@]1(C)O[C@@H]31` the same measures were 1.63% and 7.69%.
On to `COc1ccc(-n2c(NNC(C)=O)nc3sc4c(c3c2=O)CCCC4)cc1`, for which the inhibition is 23.4% in experiment [1] and 31.6% (active) in experiment [2].
For `CCOC(=O)c1cc(C#N)c(SCC(=O)OC)[nH]c1=O`, the inhibition in experiment [1] was 1.73%; in experiment [2], -9.78%.
As to `CC(C)c1ccc2c(c1)C(N1CCN(C)CC1)Cc1cccnc1S2` (centres undefined), the inhibition was 6.3% in experiment [1] and -5.2% in experiment [2].
In the case of `CCCn1ncc(/C=N/O)c1C`, the inhibition in experiment [1] is 12.8%; in experiment [2], 25.9% (active).
As for `Cc1cc(C)c(Nc2cc(S(=O)(=O)O)c(N)c3c2C(=O)c2ccccc2C3=O)c(C)c1`, the inhibition was 9.3% in experiment [1] and 8.52% in experiment [2].
For `CCCc1cc(-c2ccc(O)c(OCC)c2)c(C#N)c(N)n1`, the inhibition in experiment [1] was -3.92%; in experiment [2], -2.24%.
Consider `O=C(Nc1nc(-c2ccccn2)cs1)c1cccc(S(=O)(=O)N2CCOCC2)c1`, for which the inhibition was 25% in experiment [1] and 20% in experiment [2].
Turning to `CCOC(=O)C(Cc1c(F)cccc1Cl)c1ccno1` (centres undefined), the inhibition in experiment [1] was -2.31%; in experiment [2], -14.2%.
For `N=c1c(C(=O)NCCc2ccccc2)cc2c(=O)n3ccccc3nc2n1CCCN1CCOCC1` the same measures were 6.5% and 18.9%.
In the same order, the values of `COC(=O)C(C)NC(=O)C12CC3CC(C1)CC(c1ccc(C)cc1)(C3)C2` (centres undefined) are -5.33% and 4.73%.
In the case of `COc1cc(S(=O)(=O)NCc2ccccc2Cl)ccc1-n1cnnn1`, the inhibition in experiment [1] was -9.68%; in experiment [2], -5.92%.
In the case of `CC(NC(=O)CSc1nc2ccccc2n1C)c1ccccc1` (centres undefined), the figures for the inhibition in experiment [1] and in experiment [2] were 0.06% and -11.7%, respectively.
In the same order, the values of `Cc1ccc(OCC(=O)NNC(=O)c2ccc3c(=O)n4c(nc3c2)CCC4)cc1` are -7.39% and -3.2%.
`Cc1ccc(OCC(=O)Oc2c(C)cccc2C)cc1C`: the results for the inhibition in experiment [1] and in experiment [2] were -3.92% and -9.72%, respectively.
For the compound `CC(C)C[C@H](NC(=O)c1nc[nH]c1C(=O)N1CCN(C(=O)OC(C)(C)C)CC1)C(=O)OC(C)(C)C`, the inhibition in experiment [1] is 21.8%; in experiment [2] it was 78.9% (active).
For `N#Cc1ccc(Oc2ccc(C(F)(F)F)cc2NC(=O)c2ccc(F)cc2)cc1` the same measures were 6.71% and 1.11%.
In the same order, the values of `O=C(N/N=C/c1cc(Cl)ccc1O)c1ccccc1Br` are 12.6% and 7.53%.
For `CCSc1nnc(NC(=O)C(C)(C(F)(F)F)C(F)(F)F)s1`, the values for the inhibition in experiment [1] and in experiment [2] were -15.3% and 4.32%, respectively.
Regarding `Cn1c(N)c(C(=O)CSc2nn(-c3ccccc3)c(=S)s2)c(=O)n(C)c1=O`, the inhibition in experiment [1] was 8.31%; in experiment [2], 17.7%.
As to `CCC(NC(=O)NC1CCCCC1)c1ccccc1` (centres undefined), the inhibition in experiment [1] is -16%; in experiment [2] it was -3.88%.
For the compound `c1ccc(-c2nc(NCCCn3ccnc3)c3ccccc3n2)cc1`, the figures for the inhibition in experiment [1] and in experiment [2] were -10.8% and -2.43%, respectively.
Consider `COc1cccc(/C=N/NC(=O)CSc2ccccc2C)c1O`, for which the inhibition is -0.52% in experiment [1] and 6.05% in experiment [2].
For `O=C(O)CNC(=O)c1cccc(C(F)(F)F)c1` the same measures were -9.63% and -6.05%.
As for `COc1ccc(C2c3cc(OC)c(OC)cc3CCN2S(C)(=O)=O)cc1OC` (centres undefined), the values for the inhibition in experiment [1] and in experiment [2] were 9.85% and 9.73%, respectively.
Turning to `O=C(c1ccccc1)N1CCN(Cc2ccc3c(c2)OCO3)CC1`, the inhibition is 0.9% in experiment [1] and 3.86% in experiment [2].
Consider `O=c1c2ccccc2cnn1Cc1n[nH]c(=S)n1C1CC2CCC1C2` (centres undefined), for which the inhibition was 8.04% in experiment [1] and -8.54% in experiment [2].
Take `Cc1sc2ncnc(N3CCN(C(=O)c4ccco4)CC3)c2c1C`: the inhibition in experiment [1] is -0.07%; in experiment [2], 7.79%.
For `Cc1nn(-c2ccccc2)c(N2CCCC2)c1/C=N/NC(=O)c1cc(-c2cccnc2)nc2ccccc12`, the values for the inhibition in experiment [1] and in experiment [2] were -42.9% and -7.83%, respectively.
As for `CN(C)S(=O)(=O)c1ccc(N2CCCC2)c(C(=O)OCC(=O)NC2(C#N)CCCCC2)c1`, the inhibition in experiment [1] is 4.07%; in experiment [2], -9.13%.
Turning to `COc1ccc(OC)c(/C=N/NC(=O)c2cc3c(OC)cccc3[nH]2)c1`, the inhibition in experiment [1] is -19.2%; in experiment [2] it was -10%.
Regarding `C=CCc1cccc(/C=N/NC(=O)C(C)Nc2ccc(C)cc2)c1O` (centres undefined), the inhibition in experiment [1] was 6.49%; in experiment [2], 8.01%.
In the same order, the values of `Cc1cc(C)c2nc(NNC(=O)c3ccc(S(=O)(=O)N4CC(C)CC(C)C4)cc3)sc2c1` (centres undefined) are 32.4% and 30.2% (active).
On to `CCOc1ccc(-c2nnc3ccc(SCC(=O)NCc4ccco4)nn23)cc1`, for which the inhibition in experiment [1] is -6.9%; in experiment [2], -3.63%.
For `CCOc1cccc(C(=O)Nc2nc(-c3ccc(S(=O)(=O)N4CCOCC4)cc3)cs2)c1` the same measures were -29.3% and -6.23%.
For `COc1cc(NC(=O)c2cc3cccc(OC)c3o2)cc(C(=O)Nc2cccc(C(F)(F)F)c2)c1`, the values for the inhibition in experiment [1] and in experiment [2] were -23.9% and 18.4%, respectively.
For `CC(C)C(=O)NC(Nc1cccc([N+](=O)[O-])c1)C(Cl)(Cl)Cl` (centres undefined), the inhibition in experiment [1] was 1.13%; in experiment [2], 0.4%.
As for `CCOC1(OCC)OC(c2ccccc2)=C(C#N)C(C=Cc2ccccc2)C1(OCC)OCC` (centres undefined), the figures for the inhibition in experiment [1] and in experiment [2] were 0.8% and 4.67%, respectively.
In the same order, the values of `COc1cc(NC(=O)c2cccc3c(-c4cnn(C)c4)coc23)cc(OC)c1OC` are -26.3% and -0.35%.
For `O=C(NCc1ccccn1)c1ccc(OC2CCN(Cc3ccc(F)cc3F)CC2)cc1` the same measures were -0.3% and 3.5%.
As for `CNc1snc(C)c1C(=O)OCC(=O)Nc1ccc(C)cc1F`, the figures for the inhibition in experiment [1] and in experiment [2] were 3.09% and -1.51%, respectively.
On to `COc1ccc([C@H]2CC(=O)C=C(c3ccnc4ccc(Cl)cc34)C2)cc1`, for which the values for the inhibition in experiment [1] and in experiment [2] were 2.04% and 29.2% (active), respectively.
Turning to `NS(=O)(=O)c1ccc(Nc2nc(-c3cccnc3)cs2)cc1`, the inhibition in experiment [1] is 15.8%; in experiment [2], 11.7%.
Regarding `Cc1ccc2cc3cc(C(=O)NCc4ccco4)oc3nc2c1`, the inhibition in experiment [1] was -10%; in experiment [2], 36% (active).
Turning to `Cn1cc(S(=O)(=O)Nc2ccc(OC(F)(F)F)cc2)c(=O)n(C)c1=O`, the inhibition in experiment [1] was 6.39%; in experiment [2], -5.51%.
With `Cc1sc2ncnc(N3CCC(C(=O)Nc4cc(S(C)(=O)=O)ccc4Cl)CC3)c2c1C`, the inhibition was 14.9% in experiment [1] and 9.27% in experiment [2].
Regarding `Cc1cccc(C)c1NC(=O)CNC(=O)Cc1c[nH]c2ccccc12`, the inhibition in experiment [1] was -0.57%; in experiment [2] it was -1.35%.
In the case of `Nn1c(SCC(=O)Nc2ccccc2)nnc(Cc2ccccc2)c1=O`, the values for the inhibition in experiment [1] and in experiment [2] were 0.49% and 5.01%, respectively.
As for `NS(=O)(=O)c1ccc(CNC(=O)c2cnccn2)cc1`, the inhibition in experiment [1] was -22.2%; in experiment [2] it was -8.37%.
With `Cc1ccc(NS(=O)(=O)c2ccc(C(=O)NC3CCN(Cc4ccccc4)CC3)cc2)cc1`, the inhibition was -9.12% in experiment [1] and 24.2% in experiment [2].
Turning to `COc1cc(C(=O)O)cc(NC(=O)c2ccco2)c1OC`, the inhibition was -9.74% in experiment [1] and 2.33% in experiment [2].
For `CNC(=O)CCCN1C(=O)c2ccccc2Sc2ncccc21`, the inhibition in experiment [1] was -2.17%; in experiment [2], -3.21%.
Turning to `Cc1c(C(=O)NN)nn(-c2ccc(Cl)cc2)c(=O)c1C#N`, the inhibition in experiment [1] was -10.1%; in experiment [2], 5.25%.
On to `O=C(CN1C(=O)COc2ccccc21)Nc1ccccc1F`, for which the values for the inhibition in experiment [1] and in experiment [2] were -26% and 1.99%, respectively.
Turning to `COc1ccccc1N1CCN(C(=O)C2CCN(S(=O)(=O)c3ccc4c(c3)CC(C)N4C(=O)C3CC3)CC2)CC1` (centres undefined), the inhibition in experiment [1] is -15.8%; in experiment [2] it was 5.48%.
In the same order, the values of `COC(=O)C(=N/Nc1ccccc1C(=O)OC)/C(C)=N/O` are -2.93% and -4.44%.
Take `CCOc1ccc(CCNC(=O)CSCc2ccc(C)cc2)cc1OCC`: the inhibition in experiment [1] was -18.5%; in experiment [2], -1.5%.
In the same order, the values of `Cc1c(C(=O)N/N=C/C(C)C)[nH]c2ccc([N+](=O)[O-])cc12` are 17.2% and 14.8%.
Take `COc1ccc(S(=O)(=O)N2CCOC23CCN(S(=O)(=O)c2ccc(Cl)cc2)CC3)cc1`: the results for the inhibition in experiment [1] and in experiment [2] were -7.54% and -6.07%, respectively.
